Inconclusive results are not listed. Active and inactive are the calls of the source. Calls come from the whole dose curve.
Each compound was assayed against Acetylcholinesterase (Homo sapiens) (UniProt P22303) (assay: Acetylcholinesterase (AChE) small molecule antagonists: fluorescence cell-based qHTS assay (AID 1347398; note: nearly all actives have a fitted effect of over 50% in size)). Details: SH-SY5Y cells; Potency: AChE activity; series mostly up to 115 µM; activity change, negative = inhibition: at the top concentration.
Sequence of Acetylcholinesterase (Homo sapiens) (P22303 whole entry, looked up): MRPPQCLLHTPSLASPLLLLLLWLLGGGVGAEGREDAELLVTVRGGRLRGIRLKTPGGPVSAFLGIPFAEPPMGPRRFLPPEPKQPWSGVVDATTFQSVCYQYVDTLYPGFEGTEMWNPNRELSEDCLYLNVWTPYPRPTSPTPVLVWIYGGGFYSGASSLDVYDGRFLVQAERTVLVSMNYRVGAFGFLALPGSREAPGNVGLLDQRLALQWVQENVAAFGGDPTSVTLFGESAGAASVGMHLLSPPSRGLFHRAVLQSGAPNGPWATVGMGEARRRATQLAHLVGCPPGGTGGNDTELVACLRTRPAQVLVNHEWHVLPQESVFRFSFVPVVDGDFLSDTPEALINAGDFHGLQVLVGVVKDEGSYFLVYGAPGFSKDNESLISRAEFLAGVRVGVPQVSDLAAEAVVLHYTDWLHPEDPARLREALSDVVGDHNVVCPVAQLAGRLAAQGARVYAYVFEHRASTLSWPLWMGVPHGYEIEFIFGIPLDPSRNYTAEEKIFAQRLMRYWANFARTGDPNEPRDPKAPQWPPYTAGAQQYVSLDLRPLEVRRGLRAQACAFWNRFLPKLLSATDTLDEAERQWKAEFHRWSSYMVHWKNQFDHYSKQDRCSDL
Text: National Center for Advancing Translational Sciences [NCATS]
Division of Preclinical Innovation [DPI]
U.S. Environmental Protection Agency [EPA]
National Institutes of Environmental Health Sciences [NIEHS]
National Toxicology Program [NTP]
U.S. Food and Drug Administration [FDA]
Acetylcholinesterase (AChE) is the primary cholinesterase in the body that hydrolyzes a key neurotransmitter, acetylcholine. Inhibition of AChE activity can lead to neurotoxicity. Known inhibitors of AChE include organophosphorous pesticides (OP), chemical warfare agents, drugs, and various phytochemicals.
A homogenous cell-based assay using Amplitetrade mark Fluorimetric Acetylcholinesterase Assay Kit *Green Fluorescence* (AAT Bioquest, Sunnyvale, CA) was used to evaluate the chemicals in the Tox21 10K library that inhibit AChE activity. The assay uses Thiolite Green to quantify the thiocholine produced from the hydrolysis of acetylthiocholine by AChE from the SH-SY5Y cells. AChE can hydrolyze acetylthiocholine to create thiocholine. Thiolite Green is fluorescent when reacting with thiocholine. It has spectral properties similar to those of fluorescein. The fluorescence intensity of Thiolite Green is used to measure AChE activity. Its signal can be easily read by a fluorescence microplate reader at Ex/Em = 490/520 nm.
Tox21 Assay Protocol Summary:
For cell-based AChE assay, 2,000 SH-SY5Y cells in 4 uL/well were dispensed into black, clear-bottom 1536-well plates using a Multidrop Combi (Thermo Scientific) dispenser. The assay plates were incubated overnight at 37 C to allow cells to attach to the wells, followed by the transfer of 23 nL compound or DMSO (vehicle control) by a Pintool station (Wako Automation, CA). The plates were incubated for 30 min at 37 C and 5% CO2, followed by the addition of 4 uL of detection cocktail solution (ThioliteGreen, acetylthiocholine) into each well using Flying Reagent Dispenser (Beckman Coulter, CA) and then following 40 min incubation at room temperature. Fluorescent intensity (Ex/Em = 490/520 nm) was measured using an Envision plate reader (PerkinElmer, MA).
% is set by controls: 0 for no effect and ±100 for the full control effect; potency is the fitted concentration of half-maximal effect.

**Q.** With `O=S(=O)(O)F` as the compound, how does the “activity change, negative = inhibition” value read?
**A.** 0.883% (inactive)

**Q.** How did the Potency turn out when `O=C1C2(Cl)C3(Cl)C4(Cl)C(Cl)(Cl)C5(Cl)C3(Cl)C1(Cl)C5(Cl)C24Cl` (stereo not given) was run?
**A.** inactive

**Q.** Which “activity change, negative = inhibition” value does the source give for `CC[N+]1(CC)CCC(OC(=O)C(O)(c2ccccc2)c2ccccc2)C1` (stereo not given) here?
**A.** 10.6% [at 53.7 µM] (inactive)

**Q.** `Cc1c([N+](=O)[O-])c(C)c([N+](=O)[O-])c(C(C)(C)C)c1[N+](=O)[O-]` was tested. Which “activity change, negative = inhibition” value did it give?
**A.** -14.2% (inactive)

**Q.** With `COC(=O)c1ccccc1S(=O)(=O)NC(=O)Nc1nc(C)nc(OC)n1` as the compound, how does the “activity change, negative = inhibition” value read?
**A.** 0.0521% (inactive)

**Q.** `Oc1cc(Cl)cc(Cl)c1` was tested. Which “activity change, negative = inhibition” value did it give?
**A.** 3.19% (inactive)

**Q.** For `CCO/N=C(\CC)C1=C(O)CC(c2c(C)cc(C)cc2C)CC1=O` (stereo not given), which “activity change, negative = inhibition” value is on record?
**A.** -1.53% (inactive)

**Q.** How did the “activity change, negative = inhibition” value turn out when `C[N+]1(C)[C@@H]2CC[C@H]1CC(OC(=O)C(CO)c1ccccc1)C2` (stereo not given in full) was run?
**A.** 36.6% [at 53.7 µM] (inactive)

**Q.** How did the “activity change, negative = inhibition” value turn out when `C=C(C)C(=O)[O][Sn]([CH2]CCC)([CH2]CCC)[CH2]CCC` was run?
**A.** 7.97% (inactive)

**Q.** Which “activity change, negative = inhibition” value does the source give for `CCCCN(CCCC)C(=S)[S-].CCCCN(CCCC)C(=S)[S-].[Ni+2]` here?
**A.** -12.5% [at 53.7 µM] (inactive)

**Q.** For `CCN(CC)C(=S)S`, which Potency is on record?
**A.** inactive

**Q.** With `ClC1(Cl)C2(Cl)C3(Cl)C4(Cl)C(Cl)(Cl)C5(Cl)C3(Cl)C1(Cl)C5(Cl)C24Cl` (stereo not given) as the compound, how does the “activity change, negative = inhibition” value read?
**A.** 2.81% (inactive)

**Q.** How did the Potency turn out when `CCOP(=O)(Sc1ccccc1)Sc1ccccc1` was run?
**A.** 0.894 µM (active)

**Q.** `CN=C=O` was tested. Which “activity change, negative = inhibition” value did it give?
**A.** 0.765% (inactive)

**Q.** Which “activity change, negative = inhibition” value does the source give for `O=S(=O)(NS(=O)(=O)C(F)(F)F)C(F)(F)F` here?
**A.** -2.17% (inactive)

**Q.** With `O=c1c2ccccc2c(=O)c2c1cc(Cl)c1[nH]c3c([nH]c12)c(Cl)cc1c(=O)c2ccccc2c(=O)c13` as the compound, how does the “activity change, negative = inhibition” value read?
**A.** -17.6% (inactive)

**Q.** For `C=CCOC(=O)c1ccccc1N`, which “activity change, negative = inhibition” value is on record?
**A.** 2.93% (inactive)

**Q.** Which “activity change, negative = inhibition” value does the source give for `CCC[CH2][Sn]([CH2]CCC)([O]C(C)=O)[O]C(C)=O` here?
**A.** -0.0948% (inactive)

**Q.** `N#Cc1ccc(N(CC(N)=O)CC(F)(F)F)cc1C(F)(F)F` was tested. Which “activity change, negative = inhibition” value did it give?
**A.** -3.07% (inactive)

**Q.** How did the “activity change, negative = inhibition” value turn out when `CC(=O)[O][Pb]([c]1ccccc1)([c]1ccccc1)[c]1ccccc1` was run?
**A.** 4.17% (inactive)

**Q.** Which “activity change, negative = inhibition” value does the source give for `O=[N+]([O-])c1cc(C(F)(F)F)c(Cl)c([N+](=O)[O-])c1Nc1ncc(C(F)(F)F)cc1Cl` here?
**A.** 1.41% (inactive)

**Q.** Which Potency does the source give for `CNC(=O)Oc1cc(C)cc(C(C)C)c1` here?
**A.** 0.178 µM (active)

**Q.** Which “activity change, negative = inhibition” value does the source give for `N#Cc1c2ccccc2cc2ccccc12` here?
**A.** 1.14% (inactive)

**Q.** How did the “activity change, negative = inhibition” value turn out when `COc1ccc2c3c1O[C@H]1[C@H](O)CC[C@H]4[C@@H](C2)N(C)CC[C@@]341` was run?
**A.** 1.61% (inactive)

**Q.** How did the “activity change, negative = inhibition” value turn out when `Cc1nn(-c2cc(NS(C)(=O)=O)c(Cl)cc2Cl)c(=O)n1C(F)F` was run?
**A.** 4.5% (inactive)

**Q.** With `COCCC#N` as the compound, how does the “activity change, negative = inhibition” value read?
**A.** -17.1% (inactive)

**Q.** How did the “activity change, negative = inhibition” value turn out when `Oc1cccc(Cl)c1Cl` was run?
**A.** 1.98% (inactive)

**Q.** `CC(C)=CCN1CC[C@@]2(C)c3cc(O)ccc3C[C@@H]1[C@@H]2C` was tested. Which Potency did it give?
**A.** 44.1 µM (active)

**Q.** With `CN1CCc2cc(Cl)c(O)cc2[C@H]2c3ccccc3CC[C@@H]21` as the compound, how does the Potency read?
**A.** 21.9 µM (active)

**Q.** With `Clc1cc(Cl)c(-c2cc(Cl)c(Cl)cc2Cl)cc1Cl` as the compound, how does the “activity change, negative = inhibition” value read?
**A.** 6.11% [at 53.7 µM] (inactive)

**Q.** With `ClC(Cl)C(Cl)(Cl)Cl` as the compound, how does the “activity change, negative = inhibition” value read?
**A.** 1.46% (inactive)

**Q.** Which “activity change, negative = inhibition” value does the source give for `O=[N+]([O-])c1ccccc1-c1ccccc1` here?
**A.** -1.45% (inactive)

**Q.** With `CC(C)c1c(CN(C)C(C)Cc2ccccc2)n(C)n(-c2ccccc2)c1=O` (stereo not given) as the compound, how does the “activity change, negative = inhibition” value read?
**A.** -4.83% [at 53.7 µM] (inactive)

**Q.** With `CCC1(CC)C(=O)N=C(O)NC1=O` as the compound, how does the “activity change, negative = inhibition” value read?
**A.** 1.01% (inactive)

**Q.** How did the Potency turn out when `COP(=S)(OC)Oc1ccc([N+](=O)[O-])c(C)c1` was run?
**A.** 50.2 µM (active)

**Q.** `[O]=[Cr][O][Cr]=[O]` was tested. Which “activity change, negative = inhibition” value did it give?
**A.** -0.896% (inactive)

**Q.** Which “activity change, negative = inhibition” value does the source give for `C[C@H]1[C@H](c2ccc(Cl)cc2)SC(=O)N1C(=O)NC1CCCCC1` here?
**A.** -0.765% (inactive)

**Q.** For `CC(=O)[O][Sn]([c]1ccccc1)([c]1ccccc1)[c]1ccccc1`, which “activity change, negative = inhibition” value is on record?
**A.** 1.81% (inactive)

**Q.** Which “activity change, negative = inhibition” value does the source give for `CCCCCON=O` here?
**A.** 1.19% (inactive)

**Q.** For `C[C@]12CC[C@H]3[C@@H](CCC4=CC(=O)CC[C@@H]43)[C@@H]1CC[C@@H]2OC(=O)CCc1ccco1`, which “activity change, negative = inhibition” value is on record?
**A.** -15.6% [at 53.7 µM] (inactive)

— PubChem BioAssay (Tox21)
